Reference: PubChem BioAssay (NCATS)
A number with no mark means an inactive call. For part of these data: Results with a measured potency or affinity are listed apart. Activity calls are given as the source filed them.

Tests used:
[1] = Ebola virus entry assay, green fluorescence channel
[2] = Ebola virus entry assay, blue channel fluorescence
For efficacy in this document: 0% is about no effect.

SMILES	efficacy [1] [%]	outcome [2]	AC50 [2]
O=C(O)CCNC(=O)c1ccc(N=Nc2ccc(O)c(C(=O)O)c2)cc1	-11.9	inactive	
COC(c1ccccc1)(c1ccccc1)[C@H](Oc1nc(C)cc(C)n1)C(=O)O	-17.9	inactive	
O=C1CCC(N2C(=O)c3ccccc3C2=O)C(=O)N1 (centres undefined)	-16.4		
CN1C(CCl)Nc2cc(Cl)c(S(N)(=O)=O)cc2S1(=O)=O (centres undefined)	-11.6	inactive	
COC(=O)Nc1nc2ccc(C(=O)c3cccs3)cc2[nH]1	64.8		
CN(C)CC[C@@H](c1ccc(Br)cc1)c1ccccn1	34.2	inactive	
CCCN1C[C@H](CSC)C[C@@H]2c3cccc4[nH]cc(c34)C[C@H]21	14.5	inactive	
CC(=O)SC[C@@H](C)C(=O)N1CCC[C@H]1C(=O)N[C@@H](Cc1ccccc1)C(=O)O	13.4		
COc1cccc2c1C(=O)c1c(O)c3c(c(O)c1C2=O)C[C@@](O)(C(=O)CO)C[C@@H]3O[C@H]1C[C@H](N)[C@H](O)[C@H](C)O1	89.6		
C[C@@H](O[C@H]1OCCN(Cc2n[nH]c(=O)[nH]2)[C@H]1c1ccc(F)cc1)c1cc(C(F)(F)F)cc(C(F)(F)F)c1	67.5	inactive	
CNCCCC1c2ccccc2C=Cc2ccccc21	60.1		11.2 µM (active)
CCCCCCCCCCCCCC[N+](C)(C)Cc1ccccc1	-210		
Cc1cccc(C)c1OCC(C)N (centres undefined)	-20.8	inactive	
CCOC(=O)Nc1ccc2c(c1)N(C(=O)CCN1CCOCC1)c1ccccc1S2	62.7	inactive	
COc1cc2c(N3CCN(C(=O)Nc4ccc(OC(C)C)cc4)CC3)ncnc2cc1OCCCN1CCCCC1	52		
CCCCCCCCCCCCCCCC[N+](C)(C)CC	-76.8		

SMILES	efficacy [1] [%]	outcome [2]	AC50 [2]
CCn1cc(C(=O)O)c(=O)c2ccc(C)nc21	67.7		
COC(=O)Nc1nc2ccc(C(=O)c3ccccc3)cc2[nH]1	81.3		5.62 µM (active)
COc1cc(C(C)=O)ccc1OCCCN1CCC(c2noc3cc(F)ccc23)CC1	81.4	inactive	
COCCCC/C(=N\OCCN)c1ccc(C(F)(F)F)cc1	124	inactive	
COC(=O)CCc1ccc(OCC(O)CNC(C)C)cc1 (centres undefined)	35.4	inactive	
Cc1cccc(C)c1NC(=O)CN1CCN(CCCC(c2ccc(F)cc2)c2ccc(F)cc2)CC1	109		
CCCCc1oc2ccccc2c1C(=O)c1cc(I)c(OCCN(CC)CC)c(I)c1	105		
O=C(C1CCCCC1)N1CC(=O)N2CCc3ccccc3C2C1 (centres undefined)	43.7	inactive	
CC(C)c1c(C(=O)Nc2ccccc2)c(-c2ccccc2)c(-c2ccc(F)cc2)n1CC[C@@H](O)C[C@@H](O)CC(=O)O	32.2	inactive	
CN(CCOc1ccc(NS(C)(=O)=O)cc1)CCc1ccc(NS(C)(=O)=O)cc1	20.2	inactive	
O[C@@H](c1cc(C(F)(F)F)nc2c(C(F)(F)F)cccc12)[C@H]1CCCCN1	-219		7.94 µM (active)
CC(C)(C)NC(=O)[C@@H]1CN(Cc2cccnc2)CCN1C[C@@H](O)C[C@@H](Cc1ccccc1)C(=O)N[C@H]1c2ccccc2C[C@H]1O	-17.5	inactive	
CC(=O)O[C@@]12CO[C@@H]1C[C@H](O)[C@@]1(C)C(=O)[C@H](O)C3=C(C)[C@@H](OC(=O)[C@H](O)[C@@H](NC(=O)OC(C)(C)C)c4ccccc4)C[C@@](O)([C@@H](OC(=O)c4ccccc4)[C@H]21)C3(C)C	57.5	inactive	
CCCN(CCC)S(=O)(=O)c1ccc(C(=O)O)cc1	-17.8	inactive	
NCCCC(O)(P(=O)(O)O)P(=O)(O)O	11.2		4.47 µM (active)
CC[C@H](C)C(=O)O[C@H]1C[C@@H](C)C=C2C=C[C@H](C)[C@H](CC[C@@H]3C[C@@H](O)CC(=O)O3)[C@H]21	16.1	inactive	
